Values joined by “and” are separate entries in the source; they are usually repeats but may differ in a detail not shown here. Equal entries are not always repeated. Results filed as inconclusive are left out. A structure can be active in one record and inactive in another. Active and inactive are the calls of the source. Unless noted, the call rests on the fitted dose curve.
Tests used:
[1] = qHTS assay to identify small molecule agonists of the peroxisome proliferator-activated receptor delta (PPARd) signaling pathway - cell viability counter screen (AID 743211; active means well fitted curve in the direction sought with a large enough effect in the repeat runs; an effect the other way counts as inactive or inconclusive; further: nearly all actives have a fitted effect of over 55% in size; further: potency means the concentration at half of the fitted maximal effect)
How it was run: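 Luminescent ATP viability assay (CellTiter-Glo, 30 min RT) in UAS-bla HEK293H cells carrying the PPAR delta reporter construct, 3000 cells/well, after a 17 h compound treatment at 37 C.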

[2] = qHTS assay to identify small molecule antagonists of the peroxisome proliferator-activated receptor delta (PPARd) signaling pathway - cell viability counter screen (AID 743213; active means well fitted curve in the direction sought with a large enough effect in the repeat runs; an effect the other way counts as inactive or inconclusive; further: nearly all actives have a fitted effect of over 50% in size; further: potency means the concentration at half of the fitted maximal effect)
How it was run: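 HEK293H cells with the PPARd UAS-bla reporter, co-treated 17 h at 37 C with compounds and L165041 (300 nM final), were lysed with CellTiter-Glo. Luminescence indicated viable cell content.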

[3] = biological target: Bile acid receptor (Homo sapiens) (UniProt Q96RI1); test: qHTS assay to identify small molecule antagonists of the farnesoid-X-receptor (FXR) signaling pathway (AID 743217; active means well fitted inhibition curve with a large enough effect in the signal ratio in the repeat runs, not every such curve was filed as active; the % refers to the signal ratio; further: on the % scale 0 is the no-effect control and ±100 the full control effect)
Bile acid receptor (Homo sapiens), sequence (Q96RI1 whole entry, looked up): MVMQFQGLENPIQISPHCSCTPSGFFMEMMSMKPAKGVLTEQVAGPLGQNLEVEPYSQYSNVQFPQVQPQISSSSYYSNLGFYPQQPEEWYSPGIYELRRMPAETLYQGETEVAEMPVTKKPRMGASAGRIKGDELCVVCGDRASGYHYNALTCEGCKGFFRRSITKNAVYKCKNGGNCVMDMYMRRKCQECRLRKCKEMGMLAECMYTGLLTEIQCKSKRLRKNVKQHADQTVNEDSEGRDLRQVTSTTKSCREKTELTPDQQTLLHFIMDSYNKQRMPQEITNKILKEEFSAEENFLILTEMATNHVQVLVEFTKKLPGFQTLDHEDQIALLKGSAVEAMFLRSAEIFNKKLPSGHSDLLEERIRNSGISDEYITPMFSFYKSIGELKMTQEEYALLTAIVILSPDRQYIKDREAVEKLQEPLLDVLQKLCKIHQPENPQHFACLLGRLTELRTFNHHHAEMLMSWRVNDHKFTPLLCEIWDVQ
How it was run: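 Quantitative HTS, beta-lactamase reporter format: FXR-UAS-bla HEK 293T cells co-treated 16 h at 37 °C with compounds and 50 uM final chenodeoxycholic acid, then read by B/G FRET fluorescence.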

[4] = qHTS assay to identify small molecule agonists of the farnesoid-X-receptor (FXR) signaling pathway - cell viability counter screen (AID 743218; active means well fitted curve in the direction sought with a large enough effect in the repeat runs; an effect the other way counts as inactive or inconclusive; further: nearly all actives have a fitted effect of over 45% in size; further: potency means the concentration at half of the fitted maximal effect)
How it was run: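 Same-well cytotoxicity check on FXR-UAS-bla HEK 293T cells: 5 h attachment, 16 h compound at 37 C, CellTiter-Glo luminescence read at room temperature after 30 min.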

[5] = biological target: Bile acid receptor (Homo sapiens) (UniProt Q96RI1); test: qHTS assay to identify small molecule agonists of the farnesoid-X-receptor (FXR) signaling pathway (AID 743220; active means well fitted activation curve with a large enough effect in the signal ratio in the repeat runs, not every such curve was filed as active; the % refers to the signal ratio; further: on the % scale 0 is the no-effect control and ±100 the full control effect)
How it was run: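 FXR-UAS-bla HEK 293T cells carrying a UAS-driven beta-lactamase reporter were plated for 5 h at 37C/5% CO2, then exposed to DMSO-dissolved Tox21 10K compounds for 16 h at 37C. A LiveBLAzer B/G FRET substrate was loaded for 2 h at room temperature before fluorescence reading.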

[6] = qHTS assay to identify small molecule antagonists of the farnesoid-X-receptor (FXR) signaling pathway - cell viability counter screen (AID 743221; active means well fitted cell-killing curve with a large enough effect in the repeat runs, not every such curve was filed as active; further: nearly all actives have a fitted effect of over 50% in size; further: potency means the concentration at half of the fitted maximal effect)
How it was run: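 In GeneBLAzer FXR-UAS-bla HEK 293T cells stimulated with 50 uM chenodeoxycholic acid (final), compounds acted for 16 h at 37 C. Viability was assessed afterwards by CellTiter-Glo luminescence.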

[7] = qHTS assay to identify small molecule antagonists of the vitamin D receptor (VDR) signaling pathway - cell viability counter screen (AID 743225; active means well fitted curve in the direction sought with a large enough effect in the repeat runs; an effect the other way counts as inactive or inconclusive; further: nearly all actives have a fitted effect of over 50% in size; further: potency means the concentration at half of the fitted maximal effect)
How it was run: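 Luminescent cell viability (CellTiter-Glo) in VDR-bla HEK 293T cells after 16 h compound exposure at 37C in the presence of 3 nM final 1-alpha,25-dihydroxy vitamin D3.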

[8] = qHTS assay to identify small molecule agonists of the NFkB signaling pathway - cell viability counter screen (AID 1159515); further: series mostly up to about 61 µM; on the % scale 0 is the no-effect control and ±100 the full control effect; nearly all actives have a fitted effect of over 55% in size
How it was run: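 Counter screen run alongside the NFkB-bla agonist assay: ME-180 reporter cells exposed to compounds for 5 hr, then lysed with CellTiter-Glo in the same wells. Luminescence, read after 30 min, reflects viable cells.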

[9] = qHTS assay to identify small molecule agonists of the endoplasmic reticulum stress response signaling pathway (AID 1159516; active means well fitted activation curve with a large enough effect in the signal ratio in the repeat runs, not every such curve was filed as active; the % refers to the signal ratio; further: on the % scale 0 is the no-effect control and ±100 the full control effect)
How it was run: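 For this screen, HeLa cells stably carrying beta-lactamase under the ER stress response element received test compounds, positive controls or DMSO for 5 hr at 37 C; B/G FRET substrate was then added and dual-wavelength emission recorded.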

[10] = qHTS assay to identify small molecule agonists of the endoplasmic reticulum stress response signaling pathway - cell viability counter screen (AID 1159517); further: series mostly up to about 61 µM; on the % scale 0 is the no-effect control and ±100 the full control effect; nearly all actives have a fitted effect of over 50% in size
How it was run: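 After overnight attachment, ESRE-bla HeLa cells were treated with Tox21 library compounds for 5 hr. CellTiter-Glo luminescence, read 30 min post-addition at room temperature, reported viability.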

[11] = qHTS assay to identify small molecule antagonists of the retinoid-related orphan receptor gamma (ROR-gamma) signaling pathway - cell viability counter screen (AID 1159520; active means well fitted curve in the direction sought with a large enough effect in the repeat runs; an effect the other way counts as inactive or inconclusive; further: nearly all actives have a fitted effect of over 50% in size; further: potency means the concentration at half of the fitted maximal effect)
How it was run: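 Cytotoxicity was read from cellular ATP (CellTiter-Glo luminescence) after 16 hr at 37 C with 1 uM doxycycline induction. The inducer was added 2 hr after compound transfer to Tet-on ROR gamma CHO cells.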

[12] = qHTS assay to identify small molecule agonists of the AP-1 signaling pathway - cell viability counter screen (AID 1159525); further: nearly all actives have a fitted effect of over 55% in size; further: potency means the concentration at half of the fitted maximal effect
How it was run: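 Intracellular ATP by Cell Titer Glo luminescence (30 min, RT) in the same ME-180 AP-1-bla wells after the 5 h compound exposure at 37 °C. Normalised to tetra n-octyl ammonium bromide and DMSO controls.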

[13] = qHTS assay to identify small molecule agonists of the AP-1 signaling pathway (AID 1159526); further: on the % scale 0 is the no-effect control and ±100 the full control effect
[14] = biological target: Retinoic acid receptor RXR-alpha (Homo sapiens) (UniProt P19793); test: qHTS assay to identify small molecule agonists of the RXR signaling pathway (AID 1159527); further: nearly all actives have a fitted effect of over 35% in size; further: potency means the concentration at half of the fitted maximal effect
Retinoic acid receptor RXR-alpha (Homo sapiens), sequence (P19793 whole entry, looked up): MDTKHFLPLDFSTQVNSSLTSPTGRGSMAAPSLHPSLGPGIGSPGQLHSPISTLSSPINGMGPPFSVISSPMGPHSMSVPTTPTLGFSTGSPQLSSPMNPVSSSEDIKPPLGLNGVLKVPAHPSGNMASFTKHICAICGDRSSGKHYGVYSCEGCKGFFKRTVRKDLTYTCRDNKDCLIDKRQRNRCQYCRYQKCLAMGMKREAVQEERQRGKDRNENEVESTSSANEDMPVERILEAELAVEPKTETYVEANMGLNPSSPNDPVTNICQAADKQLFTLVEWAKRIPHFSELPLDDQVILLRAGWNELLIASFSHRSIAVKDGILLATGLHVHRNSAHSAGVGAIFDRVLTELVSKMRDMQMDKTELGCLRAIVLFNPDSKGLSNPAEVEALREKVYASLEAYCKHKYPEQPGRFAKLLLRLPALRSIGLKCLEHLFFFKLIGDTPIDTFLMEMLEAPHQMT
How it was run: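 Beta-lactamase reporter assay, agonist format. Engineered HEK 293T line, charcoal-stripped FBS at 2%, overnight (16 hr) exposure, fluorescence at 460 and 530 nm after 405 nm excitation.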

[15] = qHTS assay to identify small molecule agonists of the vitamin D receptor (VDR) signaling pathway - cell viability counter screen (AID 743224; active means well fitted curve in the direction sought with a large enough effect in the repeat runs; an effect the other way counts as inactive or inconclusive; further: nearly all actives have a fitted effect of over 50% in size; further: potency means the concentration at half of the fitted maximal effect)
How it was run: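 Counter screen for cytotoxicity: VDR-bla cells at 2,000 cells/well, 16 h compound exposure, then CellTiter-Glo luminescence after the beta-lactamase measurement.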

[16] = biological target: Peroxisome proliferator-activated receptor delta (Homo sapiens) (UniProt Q03181); test: qHTS assay to identify small molecule agonists of the peroxisome proliferator-activated receptor delta (PPARd) signaling pathway (AID 743212)
Peroxisome proliferator-activated receptor delta (Homo sapiens), sequence (Q03181 whole entry, looked up): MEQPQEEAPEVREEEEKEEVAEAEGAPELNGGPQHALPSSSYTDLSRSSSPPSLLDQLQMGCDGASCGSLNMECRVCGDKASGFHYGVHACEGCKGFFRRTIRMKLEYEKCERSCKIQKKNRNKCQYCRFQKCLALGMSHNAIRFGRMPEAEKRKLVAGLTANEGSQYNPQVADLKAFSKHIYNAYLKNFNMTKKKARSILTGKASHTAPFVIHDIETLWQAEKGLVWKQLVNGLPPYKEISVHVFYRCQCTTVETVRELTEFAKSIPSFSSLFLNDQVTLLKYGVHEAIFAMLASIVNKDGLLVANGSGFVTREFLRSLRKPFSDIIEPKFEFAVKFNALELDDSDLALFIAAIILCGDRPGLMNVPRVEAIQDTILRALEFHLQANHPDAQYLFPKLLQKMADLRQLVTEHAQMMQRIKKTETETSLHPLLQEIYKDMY
How it was run: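 Steps: seed PPARd-bla HEK293H cells; incubate 5 h, 37 C, 5% CO2; add compounds in DMSO; incubate, 37 C; add LiveBLAzer B/G FRET substrate; hold 2 h at room temperature; measure fluorescence.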

[17] = biological target: Peroxisome proliferator-activated receptor delta (Homo sapiens) (UniProt Q03181); test: qHTS assay to identify small molecule antagonists of the peroxisome proliferator-activated receptor delta (PPARd) signaling pathway (AID 743215; active means well fitted inhibition curve with a large enough effect in the signal ratio in the repeat runs, not every such curve was filed as active; the % refers to the signal ratio)
How it was run: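 Screen format: qHTS, antagonist mode. HEK293H PPARd-bla cells received compound and 300 nM L165041 (final), 17 h, 37 C. Beta-lactamase detected via FRET substrate fluorescence, 2 h, room temperature.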

[18] = biological target: Vitamin D3 receptor (Homo sapiens) (UniProt P11473); test: qHTS assay to identify small molecule agonists of the vitamin D receptor (VDR) signaling pathway (AID 743222); further: on the % scale 0 is the no-effect control and ±100 the full control effect
Vitamin D3 receptor (Homo sapiens), sequence (P11473 whole entry, looked up): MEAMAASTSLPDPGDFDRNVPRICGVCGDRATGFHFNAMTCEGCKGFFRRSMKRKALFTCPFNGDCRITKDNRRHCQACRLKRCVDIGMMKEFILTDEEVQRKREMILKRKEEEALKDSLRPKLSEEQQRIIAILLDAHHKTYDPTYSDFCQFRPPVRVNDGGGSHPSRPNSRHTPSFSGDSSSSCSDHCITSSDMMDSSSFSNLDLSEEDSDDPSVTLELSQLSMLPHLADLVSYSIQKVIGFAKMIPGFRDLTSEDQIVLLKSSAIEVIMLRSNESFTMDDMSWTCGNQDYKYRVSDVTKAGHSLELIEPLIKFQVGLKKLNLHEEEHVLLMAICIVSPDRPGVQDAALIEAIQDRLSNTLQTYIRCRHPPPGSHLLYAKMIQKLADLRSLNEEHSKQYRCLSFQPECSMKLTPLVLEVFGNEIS
How it was run: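 Using LiveBLAzer B/G FRET detection, agonism was scored in VDR-bla cells exposed overnight (16 h, 37C) to DMSO-dissolved compounds; substrate incubation was 2 h at room temperature.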

[19] = biological target: Nuclear receptor ROR-gamma (Homo sapiens) (UniProt P51449); test: qHTS assay to identify small molecule antagonists of the retinoid-related orphan receptor gamma (ROR-gamma) signaling pathway (AID 1159521; active means well fitted curve in the direction sought with a large enough effect in the repeat runs; an effect the other way counts as inactive or inconclusive; further: nearly all actives have a fitted effect of over 50% in size; further: potency means the concentration at half of the fitted maximal effect)
How it was run: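 CHO cells expressing RORγ under a TET-on promoter, luciferase under RORE control. Dox 1 uM final, 16 h; compounds added 2 h prior. Luminescence decrease measured.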

[20] = biological target: Vitamin D3 receptor (Homo sapiens) (UniProt P11473); test: qHTS assay to identify small molecule antagonists of the vitamin D receptor (VDR) signaling pathway (AID 743223; active means well fitted inhibition curve with a large enough effect in the signal ratio in the repeat runs, not every such curve was filed as active; the % refers to the signal ratio; further: on the % scale 0 is the no-effect control and ±100 the full control effect)
How it was run: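 Agonist 1alpha,25-dihydroxyvitamin D3 (3 nM in well) was added with each compound to VDR-bla cells preincubated 4 h. Cells stood 16 h at 37C, then FRET substrate 2 h at room temperature; fluorescence intensity recorded.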

CCC(C)(Oc1ccc(C2(c3ccc(OC(C)(CC)C(=O)O)cc3)CCCCC2)cc1)C(=O)O (stereo unspecified)
inactive: Potency [1] | Potency [2] | Potency [3] | Potency [4] | Potency [5] | Potency [6] | Potency [7] | Potency [8] | outcome [9] | Potency [10] | Potency [11] | Potency [12] | Potency [13] | Potency [14]

O
inactive: Potency [1] | Potency [4] | Potency [6] | Potency [15] | Potency [7] | Potency [8] | outcome [9] | Potency [10] | Potency [11] | Potency [12] | Potency [13] | Potency [14]

CC(=O)N[C@@H](CS)C(=O)O
inactive: Potency [1] | Potency [16] | Potency [2] | Potency [17] | Potency [4] | Potency [5] | Potency [6] | Potency [18] | Potency [15] | Potency [7] | Potency [8] | outcome [9] | Potency [10] | Potency [11] | Potency [12] | Potency [13] | Potency [14]

NCCO
inactive: Potency [1] | Potency [4] | Potency [6] | Potency [15] | Potency [7] | Potency [8] | outcome [9] | Potency [10] | Potency [11] | Potency [12] | Potency [13] | Potency [14]

CCC(C)(C)C(=O)O[C@H]1C[C@@H](C)C=C2C=C[C@H](C)[C@H](CC[C@@H]3C[C@@H](O)CC(=O)O3)[C@H]21
active: Potency [6] 11 µM | Potency [11] 9.44 µM | Potency [19] 3.86 µM and 841 nM
inactive: Potency [2] | Potency [4] | Potency [18] | Potency [15] | Potency [7] | Potency [8] | outcome [9] | Potency [10] | Potency [12] | Potency [13]

CC(=O)CC(=O)Nc1ccc2[nH]c(=O)[nH]c2c1
inactive: Potency [1] | Potency [16] | Potency [2] | Potency [17] | Potency [3] | Potency [4] | Potency [5] | Potency [6] | Potency [15] | Potency [7] | Potency [8] | outcome [9] | Potency [10] | Potency [11] | Potency [12] | Potency [13] | Potency [14]

O=C1NCC2(CCN(CCc3ccccc3)CC2)O1
inactive: Potency [1] | Potency [2] | Potency [4] | Potency [6] | Potency [15] | Potency [7] | Potency [8] | outcome [9] | Potency [10] | Potency [11] | Potency [12] | Potency [13] | Potency [14]

N[C@@H]1CONC1=O
inactive: Potency [2] | Potency [4] | Potency [5] | Potency [6] | Potency [18] | Potency [20] | Potency [15] | Potency [7] | Potency [8] | outcome [9] | Potency [10] | Potency [11] | Potency [19] | Potency [12] | Potency [13] | Potency [14]

CC(C)(C)c1ccccc1
inactive: Potency [1] | Potency [4] | Potency [6] | Potency [18] | Potency [15] | Potency [7] | Potency [8] | outcome [9] | Potency [10] | Potency [11] | Potency [12] | Potency [13] | Potency [14]

C=C(C)C(=O)O
inactive: Potency [1] | Potency [16] | Potency [17] | Potency [4] | Potency [6] | Potency [18] | Potency [7] | Potency [8] | outcome [9] | Potency [10] | Potency [11] | Potency [12] | Potency [13] | Potency [14]

CN(C)c1ccc2nc3ccc(=[N+](C)C)cc-3sc2c1
inactive and 34.4 µM (active): Potency [19]
inactive and 21.9 µM (active): Potency [7]
inactive: Potency [4] | Potency [5] | Potency [8] | outcome [9] | Potency [10]
active: Potency [1] 9.39 µM and 49 µM | Potency [6] 21 µM and 49 µM | Potency [15] 49 µM and 2.98 µM | Potency [11] 16.6 µM and 13.7 µM | Potency [12] 16.7 µM and 43.6 µM

OCCOCCN1CCN(C(c2ccccc2)c2ccc(Cl)cc2)CC1 (stereo unspecified)
inactive: Potency [1] | Potency [16] | Potency [17] | Potency [4] | Potency [6] | Potency [18] | Potency [20] | Potency [15] | Potency [7] | Potency [8] | outcome [9] | Potency [10] | Potency [11] | Potency [12] | Potency [13]
active: Potency [2] 43.1 µM

O=C(O)c1cc(Cl)cc(Cl)c1
inactive: Potency [16] | Potency [2] | Potency [17] | Potency [4] | Potency [6] | Potency [15] | Potency [7] | Potency [8] | outcome [9] | Potency [10] | Potency [11] | Potency [19] | Potency [12] | Potency [13] | Potency [14]

CC1COc2c(N3CCN(C)CC3)c(F)cc3c(=O)c(C(=O)O)cn1c23 (stereo unspecified)
inactive: Potency [1] | Potency [16] | Potency [17] | Potency [3] | Potency [4] | Potency [5] | Potency [6] | Potency [18] | Potency [7] | Potency [8] | outcome [9] | Potency [10] | Potency [11] | Potency [12] | Potency [13] | Potency [14]

CC(=O)OCCOCCOCCOC(C)=O
inactive and 12.3 µM (active): Potency [14]
inactive: Potency [1] | Potency [16] | Potency [17] | Potency [4] | Potency [5] | Potency [6] | Potency [18] | Potency [15] | Potency [7] | Potency [8] | outcome [9] | Potency [10] | Potency [11] | Potency [12] | Potency [13]

CCCCCCCCCCCCCCCCCl
inactive: Potency [1] | Potency [4] | Potency [6] | Potency [18] | Potency [20] | Potency [15] | Potency [7] | Potency [8] | outcome [9] | Potency [10] | activity, negative = cytotoxicity [11] 5.98% [at 19 µM] | viability change, negative = cytotoxic [12] -12.8% [at 15.8 µM] | activation [13] -1.11% [at 15.8 µM] | activation [14] 0.473% [at 15.8 µM]

O=C1CC2(CCCC2)CC(=O)N1CCCCN1CCN(c2ncccn2)CC1
24.5 µM (active) and inactive: Potency [4]
27.3 µM (active) and inactive: Potency [19]
inactive: Potency [1] | Potency [2] | Potency [3] | Potency [5] | Potency [6] | Potency [18] | Potency [7] | Potency [8] | outcome [9] | Potency [10] | Potency [11] | Potency [12] | Potency [13]

Cc1cccc([N+](=O)[O-])c1C(=O)O
inactive: Potency [1] | Potency [16] | Potency [17] | Potency [4] | Potency [5] | Potency [6] | Potency [18] | Potency [15] | Potency [7] | Potency [8] | outcome [9] | Potency [10] | Potency [11] | Potency [12] | Potency [13] | Potency [14]

From PubChem BioAssay (Tox21)
